From PubChem
ELG1 DNA repair: ELG1-dependent DNA repair inhibition. HEK293T ELG1-luciferase reporter, luminescence, 16 h; DNA damage induced by 5-fluorouridine. Potency, µM (highest dose often 46.1 µM), usual class: inhibitors. 330,000 tested, 2.3% active. AID 504467; further: nearly all actives have a fitted effect of over 55% in size
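Overnight (16 hr) co-exposure of 2,000 cells/well to 5-fluorouridine and compound at 37 °C preceded detection. Luciferase was quantified via ONE-Glo luminescence; loss of signal denotes inhibition.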
HT1080NT lethal: kills 2HG-producing HT-1080-NT fibrosarcoma cells; HT-1080-NT fibrosarcoma viability, CellTiter-Glo ATP luminescence, 48 h; Potency, µM (titrated, usually from 46.1 µM), most hits filed as cytotoxic; 360,000 tested, 1.6% active; AID 686970;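 further: NT is the 2HG producing partner of a matched IDH1 knockdown line; nearly all actives have a fitted effect of over 55% in size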
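HT-1080-NT fibrosarcoma cells (2HG-overproducing), 750 cells/well in RPMI with 5% FBS, dosed after 2 h and incubated 48 h at 37C. CellTiter-Glo luminescence normalized to DMSO and no-cell wells; concentration-response curves fitted and classed.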
TDP1 cell CPT: growth inhibition of DT40 Tdp1-/-;hTDP1 cells with camptothecin (screen for TDP1 inhibitors); chicken DT40 Tdp1-/-;hTDP1 cells + 20 nM CPT, ATP luminescence, 48 h; Potency, µM (series often up to 46.2 µM), hits mostly inhibitors; 420,000 tested, 12% active; AID 686979; further: nearly all actives have a fitted effect of over 55% in size
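Chicken DT40 Tdp1-/- cells stably complemented with human TDP1 were seeded at 400 cells/well in medium containing 20 nM camptothecin, exposed to pin-transferred compounds, and grown at 37 °C for at least 48 hr. Viability was read as ATP luminescence.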
TDP1 cell noCPT: qHTS for Inhibitors of human tyrosyl-DNA phosphodiesterase 1 (TDP1): qHTS in cells in absence of CPT; DT40 Tdp1-/- hTDP1 cells, no CPT, ATP luminescence, 48 h; Potency, µM (top dose mostly 46.2 µM), most hits filed as inhibitors; 420,000 tested, 15% active; AID 686978, 2013; further: nearly all actives have a fitted effect of over 55% in size
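Seeded 400 DT40-hTDP1 cells/well (vehicle DMSO, no 20 nM CPT); pinned compounds; ≥48 hr at 37 °C; CellTiter-Glo luminescence as viability measure.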
HT1080 IDH1KD tx: kills HT-1080 cells with IDH1 knockdown; HT-1080 IDH1 knockdown viability, ATP luminescence, 48 h; 360,000 tested, 2% active; AID 686971; Potency, µM (titrated, usually from 46.1 µM), hits mostly cytotoxic
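Viability of IDH1-knockdown HT-1080 fibrosarcoma cells was assessed by CellTiter-Glo after 48 h at 37 °C with titrated compound; concentration-effect curves were classified by fit quality and response size.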
IL-1B inflam inh: inflammasome signaling inhibition, IL-1 beta readout; THP-1 LPS/ATP IL-1B secretion, AlphaLISA, 16 h; stronger effect = lower value; activity change, % at 57.5 µM; 360,000 tested, 4.7% active; in the data active means activity change below about -50%; inconclusive means mostly about -30% to -49%
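Secreted IL-1B measured by AlphaLISA bead assay after 16 h compound exposure of THP-1 cells; compounds (final up to 57.5 uM) added 1 h before LPS (250 ng/mL) and ATP (1.25 mM) stimulation; lower signal means less secretion.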
Of the large screens only hits and unclear results are named; the others gave an inactive call. Hits are enriched below; roughly 19% of the tested compounds scored in any of these assays. Unless noted, the call rests on the fitted dose curve; in most records, active means well fitted curve in the direction sought with a large enough effect; inconclusive means small, poorly fitted or top-dose-only effect, or another doubt; inactive means no such curve, though single readings can be large; an effect the other way counts as inactive or inconclusive.

Fc1ccccc1N1CCN(c2ncnc3onc(-c4ccc(Cl)cc4)c23)CC1	TDP1 cell noCPT 21µM (no result: ELG1 DNA repair, HT1080NT lethal, HT1080 IDH1KD tx, IL-1B inflam inh)
CCCCN1C(=O)C(CC(=O)NC2CCCCC2)CC(C(=O)N2CCCCCC2)=C1C (stereo not drawn)	none (no result: ELG1 DNA repair, IL-1B inflam inh)
CC(=O)N(C1=C(N)C(=O)c2ccccc2C1=O)c1ccccc1	ELG1 DNA repair 18.3µM, TDP1 cell CPT 23.1µM, TDP1 cell noCPT 13µM, HT1080 IDH1KD tx inconclusive
O=C(C=Cc1ccccc1)c1cccs1	TDP1 cell CPT 18µM, TDP1 cell noCPT 16µM (no result: ELG1 DNA repair)
O=C(CSc1ccccc1)N1CCCC(N2CCN(c3ccccc3)CC2)C1 (stereo not drawn)	TDP1 cell CPT inconclusive
COC(=O)c1ccccc1NC1c2ccccc2C(=O)N1c1cccnc1 (stereo not drawn)	TDP1 cell CPT 15µM, TDP1 cell noCPT inconclusive
CCCCC1CCC(C(=O)NCC(c2ccco2)N2CCOCC2)CC1 (stereo not drawn)	none (no result: HT1080NT lethal, TDP1 cell CPT, TDP1 cell noCPT, HT1080 IDH1KD tx, IL-1B inflam inh)
CC(C)(C)n1nnnc1C(c1cccs1)N1CCN(c2ccccc2)CC1 (stereo not drawn)	TDP1 cell noCPT inconclusive
COc1cccc(CNc2nn[nH]n2)c1OC	none
Cc1ccc(NC(=O)COC(=O)Cn2cnc3c2c(=O)n(C)c(=O)n3C)cc1	none
CN(C)Cc1nc2ccccc2c(=O)n1Cc1nc(-c2cc3ccccc3o2)cs1	ELG1 DNA repair inconclusive, TDP1 cell CPT inconclusive, TDP1 cell noCPT 18µM, HT1080 IDH1KD tx inconclusive
COc1ccc(C2c3ccc4ccccc4c3Oc3ncn(CCN4CCOCC4)c(=N)c32)cc1OC (stereo not drawn)	TDP1 cell CPT 18.4µM, TDP1 cell noCPT 14.6µM, IL-1B inflam inh -52.4
COc1ccc(CCNCC2C(Oc3ccc(Cl)cc3)C(=O)N2c2ccccc2C)cc1OC (stereo not drawn)	ELG1 DNA repair inconclusive, HT1080NT lethal inconclusive, TDP1 cell CPT inconclusive, TDP1 cell noCPT 23µM, HT1080 IDH1KD tx inconclusive, IL-1B inflam inh -73
CC1(C)CC2CC(C)(CN2C(=O)COC(=O)c2ccc(Cl)cc2N)C1 (stereo not drawn)	TDP1 cell noCPT 23.1µM
COc1cccc(CN(C)C(=O)C2CCCN(C(=O)c3ccc(Cl)cc3)C2)c1 (stereo not drawn)	TDP1 cell CPT 20.6µM, TDP1 cell noCPT inconclusive (no result: ELG1 DNA repair)
Cc1ccc(/C=C/C(=O)N2CCc3ccccc32)o1	ELG1 DNA repair inconclusive, TDP1 cell CPT 6.51µM, TDP1 cell noCPT 13µM, HT1080 IDH1KD tx inconclusive, IL-1B inflam inh -80.8
Cc1ccccc1NC(=O)CSc1nc(=O)n(CCN2CCOCC2)c2c1CCC2	none (no result: ELG1 DNA repair, HT1080NT lethal, HT1080 IDH1KD tx, IL-1B inflam inh)
Cc1ccc(Cl)c(NC(=O)CCl)c1Cl	TDP1 cell CPT inconclusive, TDP1 cell noCPT inconclusive, IL-1B inflam inh -91.2
CC1CC(=O)Nc2ccccc2N1C(=O)CSc1ccc2ccccc2n1 (stereo not drawn)	TDP1 cell CPT 16.4µM, TDP1 cell noCPT inconclusive
Cc1onc(-c2ccccc2Cl)c1C(=O)Oc1ccc(Cl)cc1Cl	TDP1 cell CPT 16.4µM, TDP1 cell noCPT 20.6µM (no result: ELG1 DNA repair, HT1080NT lethal, HT1080 IDH1KD tx, IL-1B inflam inh)
O=C(/C=C/c1cccnc1)c1cc(F)ccc1O	ELG1 DNA repair inconclusive, TDP1 cell CPT inconclusive, TDP1 cell noCPT 20.6µM
Cc1cc(C)cc(Cn2cc(CN3CC(N4CCCCC4)CS3(=O)=O)nn2)c1 (stereo not drawn)	none (no result: ELG1 DNA repair)
O=C(O)c1cccnc1SCC(=O)N1CCCc2ccccc21	ELG1 DNA repair inconclusive
COc1cccc(-c2nn3c(=O)cc(CN4CCN(S(=O)(=O)c5ccc(C)cc5)CC4)nc3s2)c1	none (no result: ELG1 DNA repair, HT1080NT lethal, HT1080 IDH1KD tx, IL-1B inflam inh)
COC(=O)c1sc(N)c(C(=O)OC)c1Cn1ncc(Cl)c(Cl)c1=O	TDP1 cell CPT 23µM, TDP1 cell noCPT 15µM, HT1080 IDH1KD tx inconclusive, IL-1B inflam inh -89
Cc1nn(C(C)C(=O)Nc2cccc(F)c2)c(=O)c2c1sc1ccccc12 (stereo not drawn)	TDP1 cell noCPT inconclusive (no result: ELG1 DNA repair, HT1080NT lethal, HT1080 IDH1KD tx, IL-1B inflam inh)
